# Measurements: article PMC11062922 (Nature Chemical Biology, 2023)
# Read-outs that look alike come from different tables or passages of the source.
# Columns and labels:
# Design in all cases: species or system human, MV4-11 + K-562 + COLO205 + SK-N-BE2 + OVCAR-8
# [1] = tested on: CDC42BPA; details: read-out: apparent Kd; compound concentrations:100 nM and 1000 nM (sheet 'Samples'); n = 1
# [2] = tested on: CDC42BPB; details: read-out: apparent Kd; compound concentrations:100 nM and 1000 nM (sheet 'Samples'); n = 1
# [3] = tested on: CDC42BPG; details: read-out: apparent Kd, n = 1
# [4] = tested on: CDKL5; details: read-out: apparent Kd; compound concentrations:100 nM and 1000 nM (sheet 'Samples'); n = 1
# [5] = tested on: GRK6; details: read-out: apparent Kd; compound concentrations:100 nM and 1000 nM (sheet 'Samples'); n = 1
# [6] = tested on: LATS1; details: read-out: apparent Kd; compound concentrations:100 nM and 1000 nM (sheet 'Samples'); n = 1
# [7] = tested on: PKN1; details: read-out: apparent Kd; compound concentrations:100 nM and 1000 nM (sheet 'Samples'); n = 1
# [8] = tested on: PKN2; details: read-out: apparent Kd; compound concentrations:100 nM and 1000 nM (sheet 'Samples'); n = 1
# [9] = tested on: PKN3; details: read-out: apparent Kd; compound concentrations:100 nM and 1000 nM (sheet 'Samples'); n = 1
# [10] = tested on: PRKAA1; details: read-out: apparent Kd; compound concentrations:100 nM and 1000 nM (sheet 'Samples'); n = 1
# [11] = tested on: PRKACA; details: read-out: apparent Kd; compound concentrations:100 nM and 1000 nM (sheet 'Samples'); n = 1
# [12] = tested on: PRKACB; details: read-out: apparent Kd; compound concentrations:100 nM and 1000 nM (sheet 'Samples'); n = 1
# [13] = tested on: PRKAG1; details: read-out: apparent Kd; compound concentrations:100 nM and 1000 nM (sheet 'Samples'); n = 1
# [14] = tested on: PRKAG2; details: read-out: apparent Kd; compound concentrations:100 nM and 1000 nM (sheet 'Samples'); n = 1
# [15] = tested on: PRKCA; details: read-out: apparent Kd; compound concentrations:100 nM and 1000 nM (sheet 'Samples'); n = 1
# [16] = tested on: PRKCD; details: read-out: apparent Kd; compound concentrations:100 nM and 1000 nM (sheet 'Samples'); n = 1
# [17] = tested on: PRKG1; details: read-out: apparent Kd; compound concentrations:100 nM and 1000 nM (sheet 'Samples'); n = 1
# [18] = tested on: PRKX;PRKY; details: read-out: apparent Kd; compound concentrations:100 nM and 1000 nM (sheet 'Samples'); n = 1
# [19] = tested on: ROCK1; details: read-out: apparent Kd; compound concentrations:100 nM and 1000 nM (sheet 'Samples'); n = 1
# [20] = tested on: ROCK2; details: read-out: apparent Kd; compound concentrations:100 nM and 1000 nM (sheet 'Samples'); n = 1
# [21] = tested on: RPS6KA5; details: read-out: apparent Kd; compound concentrations:100 nM and 1000 nM (sheet 'Samples'); n = 1
# [22] = tested on: RPS6KB1; details: read-out: apparent Kd; compound concentrations:100 nM and 1000 nM (sheet 'Samples'); n = 1
# [23] = tested on: CAMK4; details: read-out: apparent Kd; compound concentrations: 100 nM and 1000 nM (sheet 'Samples'), CATDS: 0.39976270483603599; n = 1
# [24] = tested on: CSNK1A1; details: read-out: apparent Kd, compound concentrations: 100 nM and 1000 nM (sheet 'Samples'), n = 1
# [25] = tested on: RIOK2; details: read-out: apparent Kd, compound concentrations: 100 nM and 1000 nM (sheet 'Samples'), n = 1
# [26] = tested on: MAPK11; details: read-out: apparent Kd; compound concentrations: 100 nM and 1000 nM (sheet 'Samples'), CATDS: 0.59050582210334401; n = 1
# [27] = tested on: MAPK14; details: read-out: apparent Kd; compound concentrations: 100 nM and 1000 nM (sheet 'Samples'), CATDS: 0.223513912329704; n = 1
# [28] = tested on: MAPKAPK2; details: read-out: apparent Kd; compound concentrations: 100 nM and 1000 nM (sheet 'Samples'), CATDS: 0.33085096444850498; n = 1
# [29] = tested on: CAMK2B; details: read-out: apparent Kd; compound concentrations: 100 nM and 1000 nM (sheet 'Samples'), CATDS: 0.17838032280045099; n = 1
# [30] = tested on: EGFR; details: read-out: apparent Kd; compound concentrations: 100 nM and 1000 nM (sheet 'Samples'), CATDS: 0.186882259763333; n = 1
# [31] = tested on: FN3KRP; details: read-out: apparent Kd; compound concentrations: 100 nM and 1000 nM (sheet 'Samples'), CATDS: 0.322807069227038; n = 1
# [32] = tested on: NQO2; details: read-out: apparent Kd; compound concentrations: 100 nM and 1000 nM (sheet 'Samples'), CATDS: 0.51408272608471794; n = 1
# [33] = tested on: CDC42; details: read-out: apparent Kd; compound concentrations: 100 nM and 1000 nM (sheet 'Samples'), CATDS: 0.112066673449154; n = 1
# [34] = tested on: CSNK1D; details: read-out: apparent Kd; compound concentrations: 100 nM and 1000 nM (sheet 'Samples'), CATDS: 0.430543569866988; n = 1
# [35] = tested on: CSNK1E; details: read-out: apparent Kd; compound concentrations: 100 nM and 1000 nM (sheet 'Samples'), CATDS: 0.24847771886196199; n = 1
# [36] = tested on: FLT3; details: read-out: apparent Kd; compound concentrations: 100 nM and 1000 nM (sheet 'Samples'), CATDS: 0.12792168712312599; n = 1
# [37] = tested on: GAK; details: read-out: apparent Kd; compound concentrations: 100 nM and 1000 nM (sheet 'Samples'), CATDS: 0.12375475758879401; n = 1
structure (smiles),measurement,setting,value
COc1ccc(C[C@@H](CN)NC(=O)c2cc(Br)c(-c3ccnc4[nH]ccc34)s2)cc1.COc1ccc(C[C@@H](CN)NC(=O)c2cc(Br)c(-c3ccnc4[nH]ccc34)s2)cc1.Cl.Cl [GSK1389063A],potency estimated from few doses,[1],757 nM
same,potency estimated from few doses,[2],80.7 nM
same,potency estimated from few doses,[3]; compound concentrations:100 nM and 1000 nM (sheet 'Samples'),21.2 nM
same,potency estimated from few doses,[4],1370 nM
same,potency estimated from few doses,[5],93 nM
same,potency estimated from few doses,[6],287 nM
same,potency estimated from few doses,[7],339 nM
same,potency estimated from few doses,[8],897 nM
same,potency estimated from few doses,[9],921 nM
same,potency estimated from few doses,[10],1570 nM
same,potency estimated from few doses,[11],11.7 nM
same,potency estimated from few doses,[12],23.5 nM
same,potency estimated from few doses,[13],976 nM
same,potency estimated from few doses,[14],863 nM
same,potency estimated from few doses,[15],2340 nM
same,potency estimated from few doses,[16],1750 nM
same,potency estimated from few doses,[17],27.3 nM
same,potency estimated from few doses,[18],127 nM
same,potency estimated from few doses,[19],17.9 nM
same,potency estimated from few doses,[20],21.5 nM
same,potency estimated from few doses,[21],899 nM
same,potency estimated from few doses,[22],130 nM
COc1ccc(C2=C(N3CCc4ccccc43)C(=O)NC2=O)cc1 [SB-361058],potency estimated from few doses,[23],1170 nM
same,potency estimated from few doses,[24]; CATDS: 0.27381506430700697,2590 nM
same,potency estimated from few doses,[25]; CATDS: 0.35131899059620803,1480 nM
Nc1c(C(=O)c2cccc(-c3ccc[n+]([O-])c3)c2)cnn1-c1ccc(F)cc1F [RO1166259-000],potency estimated from few doses,"[3]; compound concentrations: 100 nM and 1000 nM (sheet 'Samples'), CATDS: 0.14684216194917399",1410 nM
same,potency estimated from few doses,[26],10.2 nM
same,potency estimated from few doses,[27],100 nM
same,potency estimated from few doses,[28],31.2 nM
CS(=O)(=O)CCNCc1cc(-c2cc3c(Nc4ccc(OCc5cccc(F)c5)c(Cl)c4)ncnc3s2)cs1 [GSK300014A],potency estimated from few doses,[29],575 nM
same,potency estimated from few doses,[30],481 nM
same,potency estimated from few doses,[31],112 nM
same,potency estimated from few doses,[32],48.6 nM
CCc1nn2ncccc2c1-c1ccnc(NC2CC2)n1 [GW683768X],potency estimated from few doses,[33],1390 nM
same,potency estimated from few doses,[24]; CATDS: 0.11767767323313399,1200 nM
same,potency estimated from few doses,[34],95.2 nM
same,potency estimated from few doses,[35],230 nM
same,potency estimated from few doses,[36],948 nM
same,potency estimated from few doses,[37],1040 nM
same,potency estimated from few doses,[25]; CATDS: 0.107134967231821,1610 nM
